# Measurements as given in ChEMBL document CHEMBL3988442, “University of Dundee, Small-Polar-MMV Screening Library” (2021).
# For some assays here: Entries with a potency or affinity are not part of this list.
# Tests used:
# Design in all cases: scale not given: direction of the effect not stated beside the values
# [1] = target: Protein translocase subunit SecA (Escherichia coli (strain K12)) (UniProt P10408); test: Assay to Identify E. coli SecA ATPase Inhibitors; type: functional; details: 30 µM
# [2] = target: T1, Ubiquitin-activating enzyme e1, putative (Leishmania donovani (strain BPK282A1)) (UniProt E9BSI1); test: Leishmania donovani Ubiquitin Activating Enzyme (LdE1); type: functional; details: 30 µM
# T1 sequence (whole entry): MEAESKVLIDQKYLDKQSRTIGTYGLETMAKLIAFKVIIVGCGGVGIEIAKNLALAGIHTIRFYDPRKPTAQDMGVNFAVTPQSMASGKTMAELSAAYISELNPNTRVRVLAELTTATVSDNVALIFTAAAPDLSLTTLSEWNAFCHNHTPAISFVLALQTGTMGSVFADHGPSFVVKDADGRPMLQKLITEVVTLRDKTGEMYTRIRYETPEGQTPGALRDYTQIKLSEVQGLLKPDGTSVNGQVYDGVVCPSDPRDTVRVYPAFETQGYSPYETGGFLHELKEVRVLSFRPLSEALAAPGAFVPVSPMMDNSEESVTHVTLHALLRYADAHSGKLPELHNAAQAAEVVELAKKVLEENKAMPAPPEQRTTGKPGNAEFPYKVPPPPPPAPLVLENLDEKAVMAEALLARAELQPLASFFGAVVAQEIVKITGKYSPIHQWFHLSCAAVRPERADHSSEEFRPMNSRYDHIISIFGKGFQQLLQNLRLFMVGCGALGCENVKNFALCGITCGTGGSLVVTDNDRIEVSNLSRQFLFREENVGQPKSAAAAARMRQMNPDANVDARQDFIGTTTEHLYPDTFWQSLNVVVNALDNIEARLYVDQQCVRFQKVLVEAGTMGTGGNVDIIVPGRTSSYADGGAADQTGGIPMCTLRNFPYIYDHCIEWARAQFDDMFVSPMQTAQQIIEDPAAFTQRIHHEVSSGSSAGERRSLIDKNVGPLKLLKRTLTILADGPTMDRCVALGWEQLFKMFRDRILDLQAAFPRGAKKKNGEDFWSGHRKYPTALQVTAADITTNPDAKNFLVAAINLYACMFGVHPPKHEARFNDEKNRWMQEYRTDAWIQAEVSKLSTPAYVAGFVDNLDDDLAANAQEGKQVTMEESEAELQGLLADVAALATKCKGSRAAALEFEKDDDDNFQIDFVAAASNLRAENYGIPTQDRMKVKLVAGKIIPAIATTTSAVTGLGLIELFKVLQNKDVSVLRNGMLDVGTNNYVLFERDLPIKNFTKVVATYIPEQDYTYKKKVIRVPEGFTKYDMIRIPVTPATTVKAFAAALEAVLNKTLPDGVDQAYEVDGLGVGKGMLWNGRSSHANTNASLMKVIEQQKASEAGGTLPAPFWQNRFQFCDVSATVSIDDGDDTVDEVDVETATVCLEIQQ
# [3] = target: AMP-activated protein kinase, AMPK (Homo sapiens) (UniProt P54646+O43741+P54619+Q9UGJ0+Q9Y478+Q13131+Q9UGI9); test: AMP-dependent Kinase enzyme assay. An in vitro enzyme assay that detects ADP turnover that is directly proportional to AMPK activity. This uses naive AMPK that is activated during the assay with MK-8722; type: functional; details: 30 µM
# [4] = target: Sialic acid-binding Ig-like lectin 9 (Homo sapiens) (UniProt Q9Y336); test: Hs-Siglec9 ALPHAscreen SOP 20170721; details: 10 µM
# Trypanosoma cruzi = test: Trypanosoma cruzi phosphomannomutase and mannose-1-phosphate guanylyltransferase assay; type: functional; details: 10 µM
# [5] = target: T2, Arginase-2, mitochondrial (Homo sapiens) (UniProt P78540); test: in vitro enzyme assay to detect the production of urea directly proportional to the activity of Arginase II; type: functional; details: 33.3 µM; note: in the data most compounds retested in dose-response had high values
# T2 sequence (whole entry): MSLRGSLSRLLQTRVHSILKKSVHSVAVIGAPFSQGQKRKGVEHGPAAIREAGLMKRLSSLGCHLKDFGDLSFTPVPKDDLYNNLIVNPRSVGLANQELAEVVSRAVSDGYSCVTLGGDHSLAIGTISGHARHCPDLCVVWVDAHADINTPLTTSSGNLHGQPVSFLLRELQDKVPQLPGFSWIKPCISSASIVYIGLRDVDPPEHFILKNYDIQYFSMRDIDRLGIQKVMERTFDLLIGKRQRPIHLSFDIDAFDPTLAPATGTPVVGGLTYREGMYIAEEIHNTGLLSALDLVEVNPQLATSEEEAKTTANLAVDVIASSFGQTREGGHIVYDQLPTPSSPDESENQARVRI
# [6] = target: T3, Proteasome subunit beta (Trypanosoma cruzi) (UniProt O96673); test: Trypanosoma cruzi proteasome chymotrypsin-like activity (TcProtChymo) assay.; note: in the data most compounds retested in dose-response had high values; type: functional; details: 9.37 µM
# T3 sequence (whole entry): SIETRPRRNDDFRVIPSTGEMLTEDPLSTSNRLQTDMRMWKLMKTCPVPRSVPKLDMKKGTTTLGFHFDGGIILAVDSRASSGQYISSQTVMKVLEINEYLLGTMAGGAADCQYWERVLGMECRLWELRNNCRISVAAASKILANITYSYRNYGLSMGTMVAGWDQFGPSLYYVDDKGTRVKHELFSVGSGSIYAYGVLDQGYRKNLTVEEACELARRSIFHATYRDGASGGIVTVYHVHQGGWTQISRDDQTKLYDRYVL
# Homo sapiens = organism: Homo sapiens; test: To identify inhibition of the IFN signalling (Jak-Stat) pathway via expression of an eGFP reporter gene under the control of an IFN-stimulated response element (ISRE) containing MxA promoter.; type: functional; details: 30 µM
# [7] = target: T4, Tyrosyl-tRNA synthetase, putative (Trypanosoma cruzi (strain CL Brener)) (UniProt Q4DSP6); test: Trypanosoma cruzi tyrosyl tRNA synthetase (TcYRS) _High Tyrosine SOP; type: functional; details: 30 µM; note: in the data most compounds retested in dose-response had high values
# T4 sequence (whole entry): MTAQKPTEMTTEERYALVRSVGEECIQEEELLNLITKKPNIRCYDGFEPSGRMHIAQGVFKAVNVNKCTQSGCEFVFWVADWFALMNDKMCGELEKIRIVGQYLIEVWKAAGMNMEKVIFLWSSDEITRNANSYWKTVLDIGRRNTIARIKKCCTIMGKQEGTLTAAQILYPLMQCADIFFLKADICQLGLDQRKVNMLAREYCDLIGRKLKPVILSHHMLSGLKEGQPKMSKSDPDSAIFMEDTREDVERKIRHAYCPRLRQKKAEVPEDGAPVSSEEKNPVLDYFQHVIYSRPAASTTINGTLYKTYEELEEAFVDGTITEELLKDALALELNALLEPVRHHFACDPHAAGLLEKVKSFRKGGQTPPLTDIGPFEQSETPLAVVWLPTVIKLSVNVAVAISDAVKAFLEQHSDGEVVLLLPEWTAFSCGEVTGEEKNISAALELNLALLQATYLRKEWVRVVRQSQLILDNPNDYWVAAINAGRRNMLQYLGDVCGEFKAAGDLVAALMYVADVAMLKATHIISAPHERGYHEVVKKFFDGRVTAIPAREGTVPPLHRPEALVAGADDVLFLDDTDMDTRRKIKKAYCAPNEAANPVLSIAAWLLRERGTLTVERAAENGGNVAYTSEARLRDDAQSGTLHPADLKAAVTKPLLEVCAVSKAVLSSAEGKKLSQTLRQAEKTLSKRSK
# [8] = target: T4, Tyrosyl-tRNA synthetase, putative (Trypanosoma cruzi (strain CL Brener)); test: Trypanosoma cruzi tyrosyl tRNA synthetase (TcYRS) SOP; type: functional; details: 30 µM
# [9] = target: Chromo domain-containing protein 1 (Saccharomyces cerevisiae (strain ATCC 204508 / S288c) (Baker's yeast)) (UniProt P32657); test: ScCHD-1 Enzyme Inhibition Assay; type: functional; details: 30 µM; note: in the data most compounds retested in dose-response had high values
# Chromo domain-containing protein 1 (Saccharomyces cerevisiae (strain ATCC 204508 / S288c) (Baker's yeast)), sequence (P32657 whole entry, the tested form may be a part): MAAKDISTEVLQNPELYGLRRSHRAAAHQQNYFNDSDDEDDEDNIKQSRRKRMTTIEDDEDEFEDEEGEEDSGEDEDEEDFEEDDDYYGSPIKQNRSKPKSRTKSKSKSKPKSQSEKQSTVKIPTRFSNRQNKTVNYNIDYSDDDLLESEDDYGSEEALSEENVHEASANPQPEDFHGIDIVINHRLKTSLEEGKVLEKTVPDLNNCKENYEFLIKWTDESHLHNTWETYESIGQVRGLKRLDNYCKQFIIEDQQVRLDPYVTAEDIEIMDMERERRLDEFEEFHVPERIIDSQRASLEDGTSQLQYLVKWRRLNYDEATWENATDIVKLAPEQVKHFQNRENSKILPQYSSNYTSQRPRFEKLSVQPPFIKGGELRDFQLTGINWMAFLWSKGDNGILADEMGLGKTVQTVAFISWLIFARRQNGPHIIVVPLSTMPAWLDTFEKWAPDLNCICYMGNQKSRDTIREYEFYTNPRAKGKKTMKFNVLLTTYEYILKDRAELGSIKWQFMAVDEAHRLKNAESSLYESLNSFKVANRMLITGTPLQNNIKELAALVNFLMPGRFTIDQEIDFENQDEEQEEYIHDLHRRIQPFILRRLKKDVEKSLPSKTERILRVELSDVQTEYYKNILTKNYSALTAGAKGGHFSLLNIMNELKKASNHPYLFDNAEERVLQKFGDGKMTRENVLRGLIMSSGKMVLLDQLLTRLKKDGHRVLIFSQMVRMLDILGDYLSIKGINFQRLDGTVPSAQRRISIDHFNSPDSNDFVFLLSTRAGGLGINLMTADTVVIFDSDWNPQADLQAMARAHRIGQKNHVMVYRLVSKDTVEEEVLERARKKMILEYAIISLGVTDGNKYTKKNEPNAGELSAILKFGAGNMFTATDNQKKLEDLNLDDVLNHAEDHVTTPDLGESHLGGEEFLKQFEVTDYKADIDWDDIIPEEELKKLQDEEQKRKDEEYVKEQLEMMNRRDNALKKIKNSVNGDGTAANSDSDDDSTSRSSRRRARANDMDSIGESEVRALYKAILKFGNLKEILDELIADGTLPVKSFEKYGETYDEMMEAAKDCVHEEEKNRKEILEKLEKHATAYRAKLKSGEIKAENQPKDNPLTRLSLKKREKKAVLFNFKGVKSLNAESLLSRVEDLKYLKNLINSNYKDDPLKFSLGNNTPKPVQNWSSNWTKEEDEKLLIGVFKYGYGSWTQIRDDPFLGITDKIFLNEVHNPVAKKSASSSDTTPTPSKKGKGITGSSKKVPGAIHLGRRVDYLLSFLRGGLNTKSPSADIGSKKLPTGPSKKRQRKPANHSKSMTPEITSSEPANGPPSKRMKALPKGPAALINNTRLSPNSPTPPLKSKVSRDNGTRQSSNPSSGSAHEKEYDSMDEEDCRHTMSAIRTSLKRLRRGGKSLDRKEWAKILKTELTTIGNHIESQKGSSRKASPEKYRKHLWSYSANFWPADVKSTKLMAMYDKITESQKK
# Protein translocase subunit SecA (Escherichia coli (strain K12)), sequence (P10408 whole entry): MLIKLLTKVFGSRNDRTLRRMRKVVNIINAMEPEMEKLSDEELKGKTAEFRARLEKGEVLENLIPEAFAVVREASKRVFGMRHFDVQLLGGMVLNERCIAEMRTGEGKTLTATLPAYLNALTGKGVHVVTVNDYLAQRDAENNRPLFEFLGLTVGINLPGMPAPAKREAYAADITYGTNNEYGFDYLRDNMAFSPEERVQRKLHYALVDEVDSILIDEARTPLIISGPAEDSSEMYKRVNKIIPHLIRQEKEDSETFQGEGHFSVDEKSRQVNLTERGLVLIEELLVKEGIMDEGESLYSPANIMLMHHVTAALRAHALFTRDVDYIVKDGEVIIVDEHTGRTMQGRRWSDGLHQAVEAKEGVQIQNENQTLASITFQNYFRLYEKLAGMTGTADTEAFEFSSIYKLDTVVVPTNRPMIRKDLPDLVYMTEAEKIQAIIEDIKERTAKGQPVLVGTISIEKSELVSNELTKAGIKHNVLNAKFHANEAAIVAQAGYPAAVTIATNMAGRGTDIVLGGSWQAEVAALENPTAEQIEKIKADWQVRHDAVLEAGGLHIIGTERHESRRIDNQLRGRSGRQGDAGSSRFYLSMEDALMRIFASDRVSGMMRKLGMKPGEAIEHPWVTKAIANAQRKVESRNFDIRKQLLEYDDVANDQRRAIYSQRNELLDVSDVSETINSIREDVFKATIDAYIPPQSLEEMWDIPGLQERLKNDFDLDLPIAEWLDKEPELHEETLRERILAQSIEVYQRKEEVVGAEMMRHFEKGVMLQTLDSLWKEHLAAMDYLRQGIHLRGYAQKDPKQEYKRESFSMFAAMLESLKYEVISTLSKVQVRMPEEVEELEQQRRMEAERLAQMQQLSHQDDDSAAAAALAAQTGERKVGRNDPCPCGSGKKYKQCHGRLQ
# Sialic acid-binding Ig-like lectin 9 (Homo sapiens), sequence (Q9Y336 whole entry): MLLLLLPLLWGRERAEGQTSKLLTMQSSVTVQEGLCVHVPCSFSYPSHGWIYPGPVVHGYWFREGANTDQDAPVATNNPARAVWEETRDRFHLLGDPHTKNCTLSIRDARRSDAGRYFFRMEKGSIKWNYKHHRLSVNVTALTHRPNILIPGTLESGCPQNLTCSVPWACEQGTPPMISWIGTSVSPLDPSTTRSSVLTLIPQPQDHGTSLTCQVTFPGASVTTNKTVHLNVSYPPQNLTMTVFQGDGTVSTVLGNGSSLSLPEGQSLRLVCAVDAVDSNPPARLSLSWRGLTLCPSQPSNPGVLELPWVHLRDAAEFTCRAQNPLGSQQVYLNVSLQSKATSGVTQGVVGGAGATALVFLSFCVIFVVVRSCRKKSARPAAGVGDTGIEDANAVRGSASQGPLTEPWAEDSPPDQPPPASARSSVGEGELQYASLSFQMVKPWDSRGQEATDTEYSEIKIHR
SMILES,Percent Effect [1],Percent Effect [2],Percent Effect [3],Percent Effect [4],Percent Effect (Trypanosoma cruzi),Percent Effect [5],Percent Effect [6],Percent Effect (Homo sapiens),Percent Effect [7],Percent Effect [8],Percent Effect [9]
Cc1nn(C)c(C)c1C(=O)N1CCOCC1CC(=O)c1ccco1 (stereo unspecified),-2.08%,0%,5.49%,5.37%,4.19%,-8.28%,-0.0959%,-9.68%,0%,7.79%,-0.43%
O=C(NCc1ccccc1CN1CCC(O)CC1)Nc1cccnc1,-1.42%,-5.41%,-1.33%,2.18%,0.193%,2.38%,8.79%,-8.19%,1.59%,-2.44%,-1.85%
Cc1ccc(C(CNCC2CC2)N2CCOCC2)s1 (stereo unspecified),4.94%,8.11%,-0.221%,3.49%,-6.05%,1.67%,11.9%,26.7%,9.9%,8.54%,-6.06%
Cc1cn2nc(N3CCCC3CC(C)(C)C)sc2n1 (stereo unspecified),-5.41%,-1.27%,7.29%,3.5%,0.103%,2.8%,11%,15.4%,3.12%,7.59%,-4.52%
CSCC(=O)N1CCC2(CC1)c1ccccc1CC2O (stereo unspecified),-1.39%,18.2%,10.7%,2.45%,2.26%,-4.14%,18.5%,5.92%,5.38%,11.1%,-3.92%
Cc1nn(C)cc1C(=O)N1C[C@H]2CC[C@@H]1CN(S(=O)(=O)N(C)C)C2,-0.765%,5.33%,-1.08%,4.66%,-8.08%,2.6%,20.2%,13.3%,0.546%,1.24%,-6.02%
COCCN1CCCC(O)(CN2CCN(c3ncccc3C)CC2)C1=O (stereo unspecified),5.28%,-27%,-3.41%,7.83%,-5.21%,0.476%,15.3%,9.99%,8.99%,12.2%,-5.83%
CCc1noc(C)c1C(=O)N1CCCC1Cn1nc(C)cc1C (stereo unspecified),-3.14%,5.26%,-1.52%,-4.06%,2.71%,1.8%,-3.47%,-20.2%,4.43%,13.6%,-6.42%
O=C(Cc1ccc2c(c1)OCCO2)N1CCCC(n2ccnc2)C1 (stereo unspecified),-8.71%,5.2%,-7.38%,-6.56%,10.7%,-3.58%,4.77%,2.67%,1.91%,11.8%,-24.2%
Cc1nn(C)c(N(C)C)c1CNC1CCc2c(F)cccc21 (stereo unspecified),0.322%,13.2%,-5.14%,-4.54%,4.89%,5.75%,17%,-1.05%,6.37%,17.1%,-6.66%
CN(C)S(=O)(=O)N1CCC(Oc2ccc(C#N)cn2)CC1,-4.11%,5.2%,0.734%,0.477%,3.25%,-0.645%,17.2%,28%,5.29%,8.97%,-8.98%
CCNC(=O)c1nnc2ccc(N3CCOCC3)cc2n1,-7.02%,-1.33%,58.5%,3.63%,-6.09%,-3.7%,7.95%,19.8%,7.41%,7.69%,-13.2%
CCN1CC2(CC1=O)CN(C(C)=O)CCN(C(=O)c1ccco1)C2 (stereo unspecified),-1.61%,5.48%,-6.62%,5.12%,-0.595%,-4.79%,5.05%,4.81%,1.04%,3.7%,-1.88%
CCc1ncnc2c1CCN(C(=O)Cc1ccccn1)CC2,-1.33%,4%,-1.05%,1.52%,-0.786%,-9.33%,11.8%,12.9%,1.06%,-5.13%,-2.69%
O=C(CCc1nc2cccnc2[nH]1)Nc1cccnc1,-3.23%,22.7%,-1.32%,1.96%,3.14%,-2.29%,14.1%,-1.85%,2.12%,20.5%,-7.05%
COc1cc2nc3n(c(=O)c2cc1OC)CCN(C(C)=O)CC3,-1.86%,4.05%,9.32%,3.01%,0.593%,-1.16%,5.62%,11.5%,1.07%,11.7%,-1.39%
